The nature of experiment [1]: anti-His antibody binders, primary screen, artefact control for SMM control protein annotation, biochemical, small-molecule microarray, 635 nm fluorescence (AID 1128).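 Also: score merges feature fluorescence with signal-to-noise for each printed compound spot.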 The following applies: anti-His Alexa647 antibody binding, higher = more signal.
Experiment [2] deals with Human papillomavirus type 1a E7 protein (residues 1-88). In words: HPV1a E7 small-molecule binders, primary screen, biochemical, small-molecule microarray, residues 1-88, 635 nm (AID 1129). As to conditions: small-molecule microarray binding, fluorescence 635 nm; higher = more signal.
Experiment [3] concerns the target Focal adhesion kinase 1 (Homo sapiens) (UniProt Q05397). The experiment in a line: small-molecule microarray binders of FAK, primary screen, biochemical, 635/667 nm fluorescence, BSA, DTT (AID 1130).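 Also: composite of spot emission at 667 nm and signal to noise over triplicate slides.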 The following applies: PTK2 binding, 635 nm fluorescence, higher = more signal.
The test system of experiment [4] is Fibrinogen (Alexa647-labelled). The experiment in a line: fibrinogen binders on compound microarrays, profiling panel, artefact control for SMM control-protein annotation, biochemical, small-molecule microarray, 635/667 nm fluorescence (AID 1131).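 Also: z-score merges 667 nm fluorescence with per-spot signal-to-noise over triplicate slides.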 As to conditions: fibrinogen-A647 binding fluorescence, higher = more signal.
Experiment [5] concerns the target Follistatin (Homo sapiens) (UniProt P19883). In words: follistatin binders on small-molecule microarrays, primary screen, biochemical, small-molecule microarray, 635/667 nm fluorescence (AID 1132). The following applies: FST binding, 635 nm fluorescence, higher = more signal.
Experiment [6] concerns the target Fibroblast growth factor 2 (Homo sapiens) (UniProt P09038). The experiment in a line: FGF2 binders on small-molecule microarrays, primary screen, biochemical, small-molecule microarray, 635/667 nm fluorescence (AID 1133). The following applies: small-molecule microarray binding, FGF2, fluorescence 635/667; higher = more signal.
Experiment [7] can be described thus: mitochondrial membrane potential change in A549 cells, profiling panel, cell-based, JC-1 fluorescence, basal, 24 h, 100 nL (AID 1138).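 Also: A549 lung adenocarcinoma cells under basal conditions with no added stimulus; test concentration not given here.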 As to conditions: higher = more signal.
In the next experiment the test system is Lefty1. In words: Lefty1 binders on small-molecule microarrays, primary screen, biochemical, small-molecule microarray, 635/667 nm fluorescence (AID 1139). As to conditions: small-molecule microarray binding, fluorescence 635/667; higher = more signal.
For experiment [8], the system named is wheat germ agglutinin (Triticum aestivum), Alexa647-labelled. The experiment in a line: wheat germ agglutinin binders on compound microarrays, profiling panel, artefact control for SMM control-protein annotation, biochemical, small-molecule microarray, 635/667 nm fluorescence (AID 1140).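 Also: score merges 667 nm feature emission with signal to noise over triplicate slides.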 The following applies: WGA-A647 binding, 635 nm fluorescence, higher = more signal.

The target in experiment [9] is Luciferin 4-monooxygenase (Photinus pyralis) (UniProt P08659). In words: firefly luciferase enzyme inhibitors, primary screen, biochemical, luminescence, purified enzyme, 2006 set (AID 1141).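 Also: cell-free assay with purified firefly luciferase at 100 ng per well in PBS; test concentration not given here.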 As to conditions: SteadyGlo luminescence, 30 min, higher = more signal, called active from +8 up or from −8 down.
Experiment [10] concerns Wnt5a (protein binding on small-molecule microarray). The experiment in a line: Wnt5a binders on small-molecule microarray, primary screen, biophysical, 635/667 nm fluorescence (AID 1142).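 Also: fluorescence read at 667 nm with signal to noise per printed feature.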 As to conditions: 635 nm fluorescence, higher = more signal.
The nature of experiment [11]: cell viability in Huh7 cells, primary screen, cytotoxicity control for HCV replication inhibitor project, CellTiter-Glo luminescence, basal, 48 h (AID 1143).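 Also: Huh7 hepatoma cells carrying a hepatitis C replication reporter with no stimulus; test concentration not given here.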 The following applies: Huh7 HCV replicon, higher = more signal, called active from +8 up or from −8 down. A general note: Cellular ATP, detected with luciferase, serves as a proxy for viable cell number.
A short description of experiment [12]: P. aeruginosa biofilm formation inhibitors, primary screen, PAO1 strain, BacTiter-Glo luminescence, LB-PBS (AID 1144). As to conditions: 12 h, higher = more signal.
A short description of experiment [13]: CREB reporter modulators without forskolin, primary screen, cell-based, PC12, CRE-LacZ reporter, unstimulated (AID 1145). As to conditions: no forskolin, luminescence, 4.5 h, higher = more signal, called active from +8 up or from −8 down.
Experiment [14] is described as follows: CREB reporter modulators under forskolin, primary screen, cell-based, PC12, CRE-LacZ reporter, forskolin-stimulated (AID 1146).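 Also: PC12 cells with 6xCRE LacZ reporter stimulated by forskolin 10 µM; beta-galactosidase reporter signal reflecting CREB driven transcription.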 The following applies: luminescence, 4.5 h, higher = more signal, called active from +8 up or from −8 down.
Experiment [15] deals with Streptavidin (Streptomyces avidinii) (UniProt P22629). The experiment in a line: streptavidin binders on small-molecule microarray, primary screen, artefact control for SMM compound annotation, biophysical, 635/667 nm fluorescence (AID 1147).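 Also: signal reflects streptavidin binding to arrayed compounds as a control protein.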 The following applies: streptavidin binding, higher = more signal.
A short description of experiment [16]: small-molecule binders of probe aInhba, primary screen, biochemical, small-molecule microarray, 635/667 nm fluorescence (AID 1148).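 Also: score merges 667nm spot fluorescence with signal-to-noise for antibody binding to printed compounds.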 The following applies: higher = more signal.
Experiment [17] addresses Torsin-1A (Homo sapiens) (UniProt O14656). In words: torsin A binders from cell lysate, primary screen, small-molecule microarray, wild-type, 635/667 nm (AID 1149). The following applies: COS7 hTOR1A-WT lysate, 635 nm fluorescence, higher = more signal.
For experiment [18] the target is unchanged. The experiment in a line: small-molecule binders of mutant TOR1A in lysate, primary screen, cell lysate, small-molecule microarray, COS7 lysate, 635/667 nm fluorescence (AID 1150).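 Also: score pools 667 nm emission and signal to noise measuring lysate protein binding.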 The following applies: COS7 hTOR1A mutant lysate, 635 nm fluorescence, higher = more signal.
Experiment [19] has as its system Sonic hedgehog protein (Shh). The experiment in a line: small-molecule binders of Shh protein, primary screen, biochemical, small-molecule microarray, 635/667 nm fluorescence (AID 1151).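 Also: Shh protein binding to compounds spotted on small-molecule microarray slides; score combines spot fluorescence intensity with signal-to-noise across triplicate slides.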 As to conditions: small-molecule microarray binding, 635 nm fluorescence; higher = more signal.

The source made the active and inactive calls. Unless noted, no rule for the calls is given here.

Drawing on PubChem BioAssay, this text covers composite z-score and z-score for 5 molecules.

Sequence of Focal adhesion kinase 1 (Homo sapiens) (Q05397 whole entry, looked up): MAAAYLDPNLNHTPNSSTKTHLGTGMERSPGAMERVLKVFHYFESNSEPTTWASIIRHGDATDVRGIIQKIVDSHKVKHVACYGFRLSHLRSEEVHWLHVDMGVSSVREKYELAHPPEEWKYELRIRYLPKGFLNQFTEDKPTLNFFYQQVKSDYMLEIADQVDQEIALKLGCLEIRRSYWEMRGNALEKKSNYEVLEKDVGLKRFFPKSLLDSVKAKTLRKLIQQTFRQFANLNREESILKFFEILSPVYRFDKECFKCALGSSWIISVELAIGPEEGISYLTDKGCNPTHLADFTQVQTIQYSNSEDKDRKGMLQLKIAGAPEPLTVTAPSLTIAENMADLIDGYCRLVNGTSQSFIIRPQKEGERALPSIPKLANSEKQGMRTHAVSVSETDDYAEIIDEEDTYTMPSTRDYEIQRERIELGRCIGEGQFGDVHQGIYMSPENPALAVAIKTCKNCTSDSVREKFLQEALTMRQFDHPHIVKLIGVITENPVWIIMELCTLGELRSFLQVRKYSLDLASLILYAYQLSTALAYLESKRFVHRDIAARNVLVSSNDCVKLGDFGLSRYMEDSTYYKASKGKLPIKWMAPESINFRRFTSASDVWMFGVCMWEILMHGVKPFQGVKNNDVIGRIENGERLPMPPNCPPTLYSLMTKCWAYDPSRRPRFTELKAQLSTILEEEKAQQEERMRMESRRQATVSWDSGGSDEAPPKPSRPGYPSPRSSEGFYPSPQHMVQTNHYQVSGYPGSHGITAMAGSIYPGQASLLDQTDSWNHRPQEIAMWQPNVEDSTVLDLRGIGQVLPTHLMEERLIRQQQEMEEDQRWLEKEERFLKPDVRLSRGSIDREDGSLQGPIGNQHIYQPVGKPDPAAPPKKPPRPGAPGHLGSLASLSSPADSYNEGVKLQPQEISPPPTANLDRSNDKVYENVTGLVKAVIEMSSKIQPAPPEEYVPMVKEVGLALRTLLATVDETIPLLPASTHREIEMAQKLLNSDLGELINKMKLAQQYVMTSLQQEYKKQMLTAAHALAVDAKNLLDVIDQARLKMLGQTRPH
Sequence of Streptavidin (Streptomyces avidinii) (P22629 whole entry, looked up): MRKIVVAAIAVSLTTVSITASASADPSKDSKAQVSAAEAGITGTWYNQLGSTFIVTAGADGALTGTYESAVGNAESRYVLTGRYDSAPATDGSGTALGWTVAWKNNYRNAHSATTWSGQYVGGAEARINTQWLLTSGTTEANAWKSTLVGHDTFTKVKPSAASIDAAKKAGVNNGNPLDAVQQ
Sequence of Follistatin (Homo sapiens) (P19883 whole entry, looked up): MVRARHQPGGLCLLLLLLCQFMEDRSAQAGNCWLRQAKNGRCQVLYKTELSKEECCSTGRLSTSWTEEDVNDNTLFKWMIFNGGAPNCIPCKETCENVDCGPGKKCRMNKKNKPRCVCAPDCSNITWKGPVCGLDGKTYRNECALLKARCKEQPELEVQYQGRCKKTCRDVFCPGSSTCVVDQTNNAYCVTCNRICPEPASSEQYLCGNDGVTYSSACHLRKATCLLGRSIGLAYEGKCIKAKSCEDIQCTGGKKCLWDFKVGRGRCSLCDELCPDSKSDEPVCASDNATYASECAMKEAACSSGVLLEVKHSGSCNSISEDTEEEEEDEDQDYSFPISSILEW
Sequence of Torsin-1A (Homo sapiens) (O14656 whole entry, looked up): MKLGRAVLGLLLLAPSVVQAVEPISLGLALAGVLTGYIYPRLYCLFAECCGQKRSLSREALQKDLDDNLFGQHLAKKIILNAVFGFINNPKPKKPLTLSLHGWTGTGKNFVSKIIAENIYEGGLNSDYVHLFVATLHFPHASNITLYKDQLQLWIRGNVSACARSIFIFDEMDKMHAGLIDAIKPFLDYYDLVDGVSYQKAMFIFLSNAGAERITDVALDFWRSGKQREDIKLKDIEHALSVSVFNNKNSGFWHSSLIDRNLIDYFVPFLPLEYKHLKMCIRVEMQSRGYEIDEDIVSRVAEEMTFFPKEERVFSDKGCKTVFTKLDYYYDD
Sequence of Luciferin 4-monooxygenase (Photinus pyralis) (P08659 whole entry, looked up): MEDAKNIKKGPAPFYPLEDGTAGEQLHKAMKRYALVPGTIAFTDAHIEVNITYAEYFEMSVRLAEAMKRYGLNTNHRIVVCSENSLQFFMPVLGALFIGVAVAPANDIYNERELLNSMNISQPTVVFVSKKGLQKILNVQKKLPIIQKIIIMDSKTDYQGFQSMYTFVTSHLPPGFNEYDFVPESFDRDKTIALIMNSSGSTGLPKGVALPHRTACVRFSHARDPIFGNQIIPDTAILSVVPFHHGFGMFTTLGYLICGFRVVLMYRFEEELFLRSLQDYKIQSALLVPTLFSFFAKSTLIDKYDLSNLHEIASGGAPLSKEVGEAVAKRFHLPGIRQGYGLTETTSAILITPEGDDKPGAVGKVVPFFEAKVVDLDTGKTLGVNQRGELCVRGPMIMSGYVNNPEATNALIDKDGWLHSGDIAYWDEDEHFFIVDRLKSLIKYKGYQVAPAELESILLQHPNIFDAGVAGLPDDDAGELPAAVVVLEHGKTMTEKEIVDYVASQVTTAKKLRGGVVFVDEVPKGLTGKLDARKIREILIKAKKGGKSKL
Sequence of Fibroblast growth factor 2 (Homo sapiens) (P09038 whole entry, looked up): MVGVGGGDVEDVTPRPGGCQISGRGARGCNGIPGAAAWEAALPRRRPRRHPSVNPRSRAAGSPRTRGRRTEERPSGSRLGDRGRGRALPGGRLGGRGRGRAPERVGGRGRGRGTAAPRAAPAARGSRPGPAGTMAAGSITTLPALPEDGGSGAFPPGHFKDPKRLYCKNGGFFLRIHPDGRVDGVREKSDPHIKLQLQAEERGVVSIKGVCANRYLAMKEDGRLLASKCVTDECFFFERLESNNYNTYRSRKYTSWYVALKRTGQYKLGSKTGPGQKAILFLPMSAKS

In the case of `O=C(NN=C1C[C@@H](O)[C@@H](O)[C@@H]2[C@@H]3C(=O)N(C4CCCCC4)C(=O)[C@@H]3CC[C@@H]12)OCc1ccccc1`, the composite z-score was determined as 0.0161 in experiment [1]; 0.139 in experiment [2]; 0.0639 in experiment [3]; 0.294 in experiment [4]; 0.0434 in experiment [5]; 0.243 in experiment [6]. Moreover, the composite z-score with Lefty1 was -0.0104; in experiment [8] it was -0.132; in experiment [10], -0.03; in experiment [15], -0.225; in experiment [16], -0.384; with Torsin-1A (Homo sapiens) [17] it was 0.205. The values for the composite z-score (with Torsin-1A (Homo sapiens) [18]; in [19]) were -0.0666 and -0.364, respectively. For the same molecule, the z-score is 0.163 in experiment [7]; -0.427 (inactive) in experiment [9]; 0.0845 (inactive) in experiment [11]; 1.15 (inactive) in [12]; 1.79 (inactive) in experiment [13]; 0.0171 (inactive) in experiment [14].

Turning to `C[C@H]1Cc2c(COc3ccccc3)nc3c(c2CO1)CN(CCOc1ccccc1)CC3`, the composite z-score in experiment [1] is 1.07; in experiment [2], 0.804; in experiment [3], 0.673; in [4] it was 0.702; in [5], 1.18; in experiment [6], 0.537. In addition, the composite z-score with Lefty1 is 1.13; in experiment [8], 0.346; in experiment [10], 0.0543; in experiment [15], 0.426; in [16], -0.157; in the experiment with Torsin-1A (Homo sapiens) [17], 0.53. The composite z-score came out at 0.217 with Torsin-1A (Homo sapiens) [18] and 1.21 in experiment [19]. Besides, the z-score in [7] is 4.09; in experiment [9], -1.19 (inactive); in experiment [11], -0.491 (inactive); in experiment [12], -1.96 (inactive); in [13], 3.54 (inactive); in experiment [14], -0.632 (inactive).

Regarding `CC(C)=CCCC(C)=CCON=C1C[C@@H](O)[C@@H](O)[C@@H]2[C@@H]3C(=O)N(Cc4ccccc4)C(=O)[C@@H]3CC[C@H]12`, the composite z-score in [1] was determined as 0.267; in experiment [2] it was 1.2; in experiment [3], 0.171; in experiment [4], 0.476; in [5], 0.669; in [6], 0.736. Also, the composite z-score is 0.751 with Lefty1; 0.283 in [8]; -0.0617 in [10]; 0.0609 in experiment [15]; -0.0736 in [16]; 0.23 with Torsin-1A (Homo sapiens) [17]. The composite z-score amounted to 0.0793 in the experiment with Torsin-1A (Homo sapiens) [18] and 0.993 in experiment [19]. The z-score is -0.566 in experiment [7]; 0.71 (inactive) in experiment [9]; -3.4 (inactive) in [11]; -0.302 (inactive) in experiment [12]; -0.293 (inactive) in [13]; -0.96 (inactive) in [14].

As for `CC(CCN1CCCCc2nc(C)c(C)cc21)=NO[C@@H](C)c1cn([C@H](CO)Cc2ccccc2)nn1`, the composite z-score in experiment [1] was 1.67; in experiment [2] it was 0.285; in experiment [3] it was 0.321; in experiment [4], 0.624; in [5], 0.915; in experiment [6] it was 0.545. Moreover, the composite z-score in the experiment with Lefty1 is 0.828; in [8], -0.101; in experiment [10], -0.0648; in [15], 0.336; in [16], -0.016; with Torsin-1A (Homo sapiens) [17], 0.803. The composite z-score with Torsin-1A (Homo sapiens) [18] stood at 0.728; in [19] it was 1.02. The z-score was 0.868 in experiment [7]; 0.175 (inactive) in [9]; -0.831 (inactive) in [11]; 0.48 (inactive) in experiment [12]; 1.62 (inactive) in experiment [13]; -0.0513 (inactive) in experiment [14].

Regarding `CO[C@H]1COC(=O)CC=C[C@@H](C)[C@H](OC)COC(=O)CCC[C@@H]1C`, the composite z-score was 0.165 in experiment [1]; -0.289 in [2]; -0.735 in experiment [3]; -0.511 in experiment [4]; 0.776 in experiment [5]; 1.15 in experiment [6]. Further, the composite z-score with Lefty1 is 0.945; in [8] it was -0.173; in [10], -0.0494; in experiment [15], 0.0616; in experiment [16], -0.153; with Torsin-1A (Homo sapiens) [17], 1.89. Moreover, the results for the composite z-score (with Torsin-1A (Homo sapiens) [18]; in experiment [19]) were 0.33 and 1.18, respectively. In addition, the z-score is -0.738 in experiment [7]; 1.09 (inactive) in [9]; -0.127 (inactive) in [11]; -0.913 (inactive) in experiment [12]; -0.482 (inactive) in [13]; 0.0877 (inactive) in experiment [14].
